Source: PubChem
PrPC surface inh: inhibitors of human cell surface prion protein PrPC. P04156. TR-FRET read-out. inhibition, % at 13.8 µM. 370,000 compounds, 0.43% hits; in the data active = inhibition above about 24%; also: 0% = median of the test wells and 100% = reference compound wells
3CLpro inhibitor: SARS-CoV 3CLpro protease inhibition; P0C6X7; recombinant SARS-CoV 3CLpro, quenched FRET peptide cleavage; inhibition, % at 6 µM; 290,000 compounds, 0.14% hits; in the data active = inhibition above about 12%
PriA SSB inh: inhibitors of Klebsiella pneumoniae PriA binding to SSB C-terminal tail. AlphaScreen SSBct-PriA binding, biotinylated peptide. inhibition, % at 33 µM. 430,000 compounds, 0.6% hits; in the data active = inhibition mostly above about 37%, no sharp cut-off; inactive = mostly below about 20%;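 also: plate controls were negative control peptide for no effect and reference peptide for full effect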
PrP UTR inh: inhibition of PrP 5' UTR reporter expression. cell-based PrP 5' UTR mRNA reporter, plate reader. inhibition, % (test concentration not listed). 340,000 compounds, 0.35% hits. AID 488862; in the data active = inhibition above about 52%; also: 0 = median of the neutral control wells
PfHsp40 yeast: compounds rescuing yeast from Plasmodium falciparum HSP40 toxicity. S. cerevisiae expressing PfHsp40, growth rescue, ATP luminescence. 340,000 compounds, 0.68% hits. growth rescue, % at 12.5 µM; in the data active = growth rescue above about 28%, passing the limit was not always enough;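 also: yeast W303a lacking pdr1 and pdr3 grown in galactose medium; growth measured after three days at 30 °C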
Vc quorum ag: induces V. cholerae light production without autoinducers; activation, % at 18.7 µM; V. cholerae BH1578 lux reporter, luminescence, 6 h; AID 588436; 350,000 compounds, 0.16% hits; in the data active = activation mostly above about 9.7%, no sharp cut-off
Numbers without * were called inactive; i = inactive; · = no result given; + = active, no number. The list is not random: actives were taken first. Their share in the collection is about 1.6%.

SMILES | PrPC surface inh | 3CLpro inhibitor | PriA SSB inh | PrP UTR inh | PfHsp40 yeast | Vc quorum ag
Cc1c(N2C(=O)SC(CC(=O)O)C2=O)c(=O)n(-c2ccccc2)n1C (configuration not stated) | 1 | 2 | -4 | -3 | 0 | 36*
O=[N+]([O-])c1ccccc1Nc1nc(-c2cccnc2)cs1 | -19 | -1 | 52* | -15 | 0 | 0
Cc1cccc(NC(=O)NCCn2ncccc2=O)c1C | · | · | -8 | · | · | ·
FC(F)(F)c1cccc(N2CCN(C(=S)NC3CCCCC3)CC2)c1 | 7 | 2 | 32 | -17 | 37* | 0
CCn1ccc(C(=O)N(Cc2cccnc2)c2nc3c(OC)ccc(Cl)c3s2)n1 | · | · | -3 | · | · | ·
CC(C)(C)C(=O)NC(Nc1cccc2cccnc12)C(Cl)(Cl)Cl (configuration not stated) | 8 | 5 | 87* | -21 | 2 | ·
CC(C)c1ccc2c(c1)C1(NN=C(c3ccccc3)S1)C(=O)N2 (configuration not stated) | -9 | 1 | 5 | 24 | 41* | -1
COc1ccc(-n2ccnc2SCC(=O)Nc2ccc(Cl)cc2)cc1 | · | · | 49* | · | · | ·
CCN(CC)Cc1c[nH]c2c(C(=O)OC)cccc12 | -5 | 2 | -2 | -3 | 1 | 17*
CC(=O)OC[C@H]1O[C@@H](Sc2cccc3cccnc23)[C@H](OC(C)=O)[C@@H](OC(C)=O)[C@@H]1OC(C)=O | 3 | 3 | 3 | -10 | 1 | 0
O=[N+]([O-])c1cc(CN2CCN(Cc3ccccc3)CC2)ccc1Sc1ccc(Cl)cc1 | · | · | 58* | · | · | ·
CCOc1ccc(CC(=O)Nc2nc(-c3ccccn3)cs2)cc1 | · | · | 58* | · | · | ·
COCC(C)(O)CNS(=O)(=O)CC12CCC(CC1=O)C2(C)C (configuration not stated) | · | · | -7 | · | · | ·
CCCCCCNc1c([N+](=O)[O-])cc(C)cc1[N+](=O)[O-] | -4 | -5 | 60* | -32 | 0 | i
CC(=O)c1ccc(NC(=O)CC2Nc3ccccc3NC2=O)cc1 (configuration not stated) | · | · | -4 | · | · | ·
O=C(NC1CC1)c1cccc(Oc2ccccc2)c1 | 5 | -1 | 2 | -36 | 77* | i
Cn1cc(CC(=O)N2CCN(c3cccc(C(F)(F)F)c3)CC2)c2ccccc21 | · | · | -5 | · | · | ·
O=C1NC(=Nc2ccccc2)/C(=C/c2cccs2)S1 | · | · | -6 | · | · | ·
CC(=O)CSc1nc2c(c(=O)n(C)c(=O)n2C)n1CC(N)=O | · | · | -13 | · | · | ·
CC(C)COC(=O)C(C)Nc1n[nH]c(=S)[nH]c1=O (configuration not stated) | 5 | 4 | -1 | 16 | -1 | +
C=CCSc1nsc(NC(=O)Nc2ccc(F)cc2)n1 | 37* | 5 | -8 | -11 | -1 | -1
Cc1cc(C)c2oc(C(=O)N3CCCc4ccccc43)cc(=O)c2c1 | · | · | 3 | · | · | ·
O=[N+]([O-])c1ccccc1S(=O)(=O)NCC(c1cccc2ccccc12)N1CCOCC1 (configuration not stated) | · | · | 37* | · | · | ·
CCOC(=O)N1CCN(c2cc(NCCC(=O)O)c3c4c(onc24)-c2ccccc2C3=O)CC1 | · | 0 | 71 | -7 | 1 | i
O=C(Nc1ccccc1Cl)c1cc(C2CCCCN2S(=O)(=O)c2ccccc2)on1 (configuration not stated) | 6 | · | · | · | · | 0
SMILES | PrPC surface inh | 3CLpro inhibitor | PriA SSB inh | PrP UTR inh | PfHsp40 yeast | Vc quorum ag
CCCn1nnnc1NCc1cc(Br)ccc1OC | 11 | -4 | -13 | -26 | 0 | 0
Cc1onc(-c2ccccc2)c1C(=O)NC(=S)NNC(=O)c1cc(-c2ccc(F)cc2)n[nH]1 | -5 | 0 | 2 | -11 | 235* | -2
Cc1ccc(C(C[N+](=O)[O-])c2c(N)n(C)c(=O)n(C)c2=O)cc1 (configuration not stated) | 3 | -4 | -2 | 5 | 364* | -1
Cc1cc(C)c(C(=O)CSc2cccc3cccnc23)cc1C | · | · | 59* | · | · | ·
CN(C)CCCN(C(=O)C1COc2ccccc2O1)c1nc2ccc(F)cc2s1 (configuration not stated) | 2 | 1 | -11 | -12 | 0 | -1
Cc1ccc(Nc2ccc(NC(=O)C(C)(C)Oc3ccc(Cl)cc3)cc2)nn1 | · | · | -8 | · | · | ·
CCc1ccc(Nc2n[n+](-c3ccccc3)c(-c3ccc(OC)c(Br)c3)s2)cc1 | 1 | 5 | 56* | -9 | 1 | -11
O=C(c1ccco1)N1CCN(S(=O)(=O)Cc2noc3ccccc23)CC1 | · | · | -3 | · | · | ·
Cc1ccccc1NC(=O)Cn1c(-c2ccncc2)nc2ccccc21 | · | · | 2 | · | · | ·
CN(C)CC#CCNC(=O)NCc1cccc2ccccc12 | · | · | -8 | · | · | ·
COc1cc(-c2ccc(NC(=O)CCc3ccccc3)c(OC)c2)ccc1NC(=O)CCc1ccccc1 | · | · | -14 | · | · | ·
Cc1ccccc1OCCN1CCC(Cc2ccccc2)CC1 | 1 | -3 | -2 | -14 | 59* | -1
O=[N+]([O-])c1cccc(-c2cc(-c3cc(Br)ccc3O)[nH]n2)c1 | -24 | 2 | -1 | -23 | 285* | 0
O=C(N/N=C/c1ccc(O)cc1)c1csc2ccccc12 | 9 | 6 | · | -30 | 0 | 18*
COc1ccc(NC(=O)CN2CCN(CC(=O)Nc3ccc(F)cc3F)CC2)cc1 | -12 | -3 | -8 | -21 | 44* | i
CN(C)S(=O)(=O)c1cccc(NC(=S)NN=Cc2ccc(O)c(O)c2O)c1 | · | · | 102* | · | · | ·
CCOC(=O)c1ccc(NC(=O)Cn2nc3c(cc2=O)CCCC3)cc1 | · | · | -10 | · | · | ·
CC1CCC2C(=O)N(c3ccc(NC4CCN(Cc5ccccc5)CC4)c([N+](=O)[O-])c3)C(=O)C2C1 (configuration not stated) | -21 | 4 | 43* | 7 | -1 | 0
O=C(NCCn1nc(-c2cccs2)n(C2CC2)c1=O)C1(c2ccccc2)CCOCC1 | · | · | 2 | · | · | ·
CC(Oc1ccccc1F)C(=O)N1CCN(c2ccc(-c3ccco3)nn2)CC1 (configuration not stated) | · | · | -11 | · | · | ·
C/C(Cl)=C/CSc1nnc2n(N)c(=O)c3ccccc3n12 | -2 | -3 | 5 | -28 | 0 | 33*
O=C(NCCn1ccnc1C1CC1)c1cc(Br)cs1 | · | · | -9 | · | · | ·
NNc1nc(N)nc(-c2ccccn2)n1 | · | · | 152* | · | · | ·
COc1ccc(-c2[nH]ncc2N=Nc2ccccc2)cc1 | 8 | 5 | 15 | -42 | 50* | i
Cc1ccc(Cl)c2sc(NCc3cccnc3)nc12 | · | · | 19 | · | · | ·
N#Cc1cccnc1OC1CCN(C(=O)c2ccc3nsnc3c2)CC1 | · | · | -11 | · | · | ·
COc1ccccc1NC(=O)N1CCC(n2ccnn2)C1 (configuration not stated) | · | · | -13 | · | · | ·
Cc1ccc(C(=O)NCCN2CCn3cc(OCc4ccccc4)c(=O)cc3C2=O)cc1C | · | · | -19 | · | · | ·
O=[N+]([O-])c1nn(-c2cccc(Cl)c2)n(O)c1=NC1CCCCCC1 | · | · | 66* | · | · | ·
COc1ccccc1-c1csc(NC(=O)c2ccc(Br)cc2F)n1 | · | · | -28 | · | · | ·
